# Screening data as filed in PubChem BioAssay.
# Rows were chosen to be rich in hits. Some 6.9% of all compounds tested hit in one or more screens of this group.
# S-ASM inh – inhibitors of human secretory acid sphingomyelinase. 0.006% of 340,000 active. Potency, µM (top dose mostly 57.5 µM), without a hit: at the top dose activity change, negative = inhibition, most hits filed as inhibitors. P17405. placental ASM, HMU-PC fluorogenic substrate, 60 min. AID 504937; note: potency is the fitted concentration of half-maximal effect
# Target sequence (P17405 47-631 limits assumed): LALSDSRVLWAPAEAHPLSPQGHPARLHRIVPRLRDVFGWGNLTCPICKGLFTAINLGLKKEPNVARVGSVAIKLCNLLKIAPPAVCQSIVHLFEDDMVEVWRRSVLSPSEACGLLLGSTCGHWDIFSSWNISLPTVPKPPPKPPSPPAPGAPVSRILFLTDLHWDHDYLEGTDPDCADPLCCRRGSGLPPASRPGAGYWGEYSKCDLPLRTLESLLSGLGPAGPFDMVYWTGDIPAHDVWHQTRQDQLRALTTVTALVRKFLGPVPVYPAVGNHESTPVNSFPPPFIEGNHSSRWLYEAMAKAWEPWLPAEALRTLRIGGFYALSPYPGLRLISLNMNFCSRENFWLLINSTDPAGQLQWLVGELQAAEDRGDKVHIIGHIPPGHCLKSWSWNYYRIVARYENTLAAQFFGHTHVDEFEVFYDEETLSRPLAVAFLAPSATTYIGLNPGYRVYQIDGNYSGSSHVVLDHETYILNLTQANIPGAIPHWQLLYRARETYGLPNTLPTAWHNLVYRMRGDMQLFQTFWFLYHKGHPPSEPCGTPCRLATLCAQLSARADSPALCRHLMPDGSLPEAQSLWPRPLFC
#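 qHTS format. ASM enzyme prepared from human placenta hydrolyses the fluorogenic substrate HMU-PC0 (9 uM final) over 60 min at 37 °C after a 10 min compound preincubation.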
# SW480 rerep – DNA re-replication induction in SW480 cells; SW480 DNA re-replication, Hoechst DNA content imaging, 48 h; Potency, µM (top dose mostly 46.1 µM), without a hit: at the top dose re-replication activation, usual class: activators; AID 624297; 1.8% of 340,000 active; note: potency is the fitted concentration of half-maximal effect; % of control where 0% means no effect; nearly all actives have a fitted effect of over 55% in size
#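 250 cells/well; 23 nL cpd via pin tool; 48 hr, 37 C, 5% CO2; Hoechst 40 min; imager read of total nuclear intensity, ex 405/em 500-530 nm.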
# Giardia killer – kills Giardia lamblia | Giardia lamblia trophozoite viability | activity change, % at 7.66 µM, hits read low | 0.15% of 340,000 active; in the data active = activity change below about -80%; inconclusive = between about -30% and that limit;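 note: parasites exposed to compound for two days anaerobically before the ATP read; % is set by controls: 0 for no effect and ±100 for the full control effect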
#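 Media and compound were dispensed first, then trophozoites at 100 cells/well; plates sat 48 hrs at 37 deg C without oxygen before ATP luminescence reagent was added and read after 15-30 min at room temperature.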
# KB-3-1 tox – kills parental KB-3-1 adenocarcinoma cells. KB-3-1 viability, CellTiter-Glo ATP luminescence, 72 h. Potency, µM (titrated, usually from 46.1 µM), usual class: cytotoxic. 1.4% of 400,000 active; note: potency is the fitted concentration of half-maximal effect; % is set by controls: 0 for no effect and ±100 for the full control effect; nearly all actives have a fitted effect of over 60% in size
#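 Cytotoxicity in the drug-sensitive parental line KB-3-1 was scored as loss of CellTiter-Glo luminescence following 72 h incubation with compound. Values come from curve fitting of normalized concentration-response data.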
# MCF10A rereplic – DNA re-replication induction in MCF 10a cells. Potency, µM (highest dose often 46.1 µM), for inactives: at the top dose activity, positive = re-replication, hits mostly activators. 2.9% of 350,000 active. MCF 10A DNA re-replication, Hoechst nuclear intensity, 48 h; note: potency is the fitted concentration of half-maximal effect; % of control where 0% means no effect; nearly all actives have a fitted effect of over 50% in size
# KB-V1 MDR tox – kills drug-selected multidrug resistant KB-V1 cells; 3.4% of 400,000 active; Potency, µM (doses to about 46.1 µM), usual class: cytotoxic; KB-V1 MDR cells viability, CellTiter-Glo, 72 h; note: potency is the fitted concentration of half-maximal effect; % is set by controls: 0 for no effect and ±100 for the full control effect; nearly all actives have a fitted effect of over 60% in size
#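 Potencies derive from concentration-effect curves fitted to normalized luminescence (CellTiter-Glo) of KB-V1 cells treated for 72 h at 37 degrees C in phenol-red-free DMEM containing 10% FBS.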
# Numbers without * were called inactive; i = inactive; ? = inconclusive; · = no result shown; ! = not confirmed by another sample. Unless noted, calls come from the whole dose curve; as a rule, active = well fitted curve in the direction sought with a large enough effect; inconclusive = small, poorly fitted or top-dose-only effect, or another doubt; inactive = no such curve, though single readings can be large; an effect the other way counts as inactive or inconclusive.
SMILES,S-ASM inh,SW480 rerep,Giardia killer,KB-3-1 tox,MCF10A rereplic,KB-V1 MDR tox
COc1ccc(C)cc1NC(=O)c1cc(S(=O)(=O)N2CCC(C)CC2)ccc1F,·,·,·,i,·,i
CCCCOc1ccc(S(=O)(=O)Nc2ccc(-c3ccc(N4CCCCC4)nn3)cc2)cc1,·,·,·,i,·,i
Cc1cccn2c(=O)c3cc(C(=O)NCC4CCCO4)c(=N)n(Cc4cccnc4)c3nc12 (configuration not stated),435%,9.2µM*,3,i,13µM*,i
COc1cc(C(=O)NC2CCCC2)c(Br)c(OC)c1OC,1%,1%,-18,i,-1%,i
COC(=O)c1ccc(NC(=O)CSc2nnc(-c3cccnc3)o2)cc1,-2%,-10%,16,i,10%,i
COCCCN=C1NN=C(c2cc(C)n(-c3ccccc3F)c2C)CS1,4%,?,3,7.3µM*,?,i
Cc1ccc(CN=c2c([N+](=O)[O-])nn(-c3cccc(Cl)c3)n2O)cc1,-12%,-4%,?,i,3%,i
CCOC(=O)c1cc2c(ccn2C)n1CC(=O)N(CC)CC,-1%,-16%,7,i,-17%,i
CCCCCc1ccc(C)cc1O,·,1%,·,·,4%,·
Cc1ccc(NC(=O)Cn2cc3c(n2)CCCC3)cc1Cl,·,·,·,i,·,i
CCCN1CCC(=O)N(CCSc2ccc(Br)cc2)CC1,·,·,15,·,·,·
Cc1ccc(S(=O)(=O)/N=C2/C=C(Sc3ncn[nH]3)C(=O)c3ccccc32)cc1,-1%,8.2µM*,-17,i,11%,?
CCOC(=O)C1=C(N)n2c(s/c(=C/c3ccco3)c2=O)=C(C(=O)OC)C1c1ccco1 (configuration not stated),-15%,13µM*,11,8.2µM*,6.5µM*,?
COc1ccc(O)c(-c2nc(N)nc(N)n2)c1,6%,?,-1,?,7.3µM*,i
O=C1C=CC(=O)N1c1cccc(-c2ccccc2)c1,-1%,?,9,i,21µM*,i
COc1ccc(Nc2nnc(-c3ccc(N4CCOCC4)c([N+](=O)[O-])c3)c3ccccc23)cc1,0%,-7%,-11,i,8%,16µM*
O=C(CCN1C(=O)/C(=C/c2ccccc2Cl)SC1=S)NCCCN1CCOCC1,-7%,?,2,15µM*,-4%,i
Cc1ccc(-n2nnnc2Sc2ccc(S(=O)(=O)NCCN(C)C)cc2[N+](=O)[O-])cc1,4%,8.2µM*,-6,i,?,?
Cc1ccc(OCCn2c(Br)nc3c2c(=O)n(C)c(=O)n3C)cc1,0%,-5%,7,21µM*,-4%,?
CC[n+]1c(/C=C/N(C)c2ccccc2)oc2ccc(F)cc21,26%,?,21,5.8µM*,?,i
COc1ccc(CCNC(=O)C2CCC(CNS(=O)(=O)c3ccc(C)cc3)CC2)cc1OC (configuration not stated),·,·,·,i,·,i
O=c1oc2c(CN3CCN(CCO)CC3)c(O)ccc2cc1-c1ccccn1,i,6.5µM*,9,i,8.2µM*,?
COc1cccc(-c2nnc(NC(=O)c3ccccc3Br)o2)c1,5%,?,-7,?,-2%,i
COc1c(CC=C(C)C)c(O)cc2oc(=O)c3c4ccc(O)cc4oc3c12,i,?,-7,i,18µM*,?
COc1cc(-c2noc(-c3ccc(NC4CCCCC4)c([N+](=O)[O-])c3)n2)cc(OC)c1OC,·,·,·,i,·,i
SMILES,S-ASM inh,SW480 rerep,Giardia killer,KB-3-1 tox,MCF10A rereplic,KB-V1 MDR tox
CCCCN(CC(O)COc1cccc(C)c1)CC(O)COc1cccc(C)c1 (configuration not stated),-4%,?,8,?,?,?
COc1cc(C(=S)N2CCCCC2)ccc1O,4%,?,9,i,-10%,i
COc1nc(-c2ccccc2)cc(-c2ccc(OC)c(OC)c2)n1,22%,?,-22,i,?,8.2µM*
COCCN(C(=O)CSc1nnc(-c2cccc(F)c2)n1N)c1c(N)n(CC(C)C)c(=O)[nH]c1=O,5%,2%,3,i,?,i
C[C@H]1CN([C@@H](C)CO)C(=O)Cc2cc(NC(=O)CCC(F)(F)F)ccc2O[C@H]1CN(C)S(=O)(=O)c1ccc(Cl)cc1,-2%,3.3µM*,20,4.6µM*,4.6µM*,i
Cc1ccc(C(CC(=O)c2ccco2)SCCO)cc1 (configuration not stated),1%,?,-20,i,?,?
CCc1nc2c(OCc3ccc(F)cc3)cccn2c1N(C)C(=O)COc1ccccc1,·,·,·,23µM*,·,6.5µM*
CCCCCn1c(CN2CCCCC2CC)nc2c1c(=O)n(C)c(=O)n2C (configuration not stated),1%,-8%,?,i,1%,i
CC(OC(=O)C1CCN(c2ccc(C(F)(F)F)cn2)CC1)C(=O)NC1CCCCC1C (configuration not stated),-4%,0%,-4,i,1%,23µM*
COC(=O)C(Cc1c[nH]c2ccccc12)NC(=O)CNC(C)=O (configuration not stated),0%,-5%,-17,i,5%,?
O=S(Cc1ccc(Cl)cc1)CC(O)COCc1ccc(Cl)cc1 (configuration not stated),5%,-7%,-10,i,-10%,16µM*
O=C(CSc1nc(Nc2ccccc2)nc(N2CCOCC2)n1)Nc1ccccc1Cl,?,?,16,i,?,15µM*
COc1cccc(-c2cc(N3CCN(C(=O)c4ccoc4)CC3)n3nc(-c4cccc(Cl)c4)cc3n2)c1,·,·,·,i,·,i
COC(=O)C1=CN(c2ccc3c(c2)OCO3)C(N)=C(C#N)C1c1ccccc1 (configuration not stated),·,·,·,7.3µM*,·,2.9µM*
O=C(O)COc1ccccc1/C=N/NC(=O)c1cc(-c2ccccc2)nc2ccccc12,13%,-44%,11,i,-4%,i
COc1ccc(CC(=O)N2CCc3cc(OC)c(OC)cc3C2COc2ccc(F)cc2)cc1OC (configuration not stated),·,·,·,i,·,i
COCCNC(=O)c1cnn2c(C(F)F)cc(-c3ccccc3)nc12,64%,15µM*,-5,i,?,i
